This is part of a sample that, as a whole, favours compounds with a hit. Of some 83,000 tested, about 20% had one in any assay.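 Percent growth is the endpoint: 0 to 100 indicates growth inhibition (40 means 60% inhibition), 0 means no net growth, and negative values indicate cell death.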 Values without a mark were called inactive. The source made the active and inactive calls. The calls were made as follows: active = growth percent below 10; inactive = the rest.

Test systems include T-47D breast; BT-549 breast; MDA-MB-435 melanoma; SW-620 colon; MCF7 breast; HCT-116 colon; KM12 colon.
Test in all cases: NCI-60 one-dose screen, 48 h (100 = growth as untreated, 0 = no growth, -100 = all killed)
Settings in all cases: 10 µM unless noted

In the case of `CO[C@@H](C)Cn1c(=O)n(C)c2cnc3ccc(-c4cncc(C(C)(C)O)c4)cc3c21`, the growth in the test with T-47D breast was -21.9% (active); in the test on BT-549 breast, -6.62% (active); in the test with MDA-MB-435 melanoma, 0.636% (active); in the test with SW-620 colon it was 9.31% (active); with MCF7 breast it was 6.25% (active); with HCT-116 colon, 3.72% (active). Further, the growth in the test on KM12 colon is 5.54% (active).
`COc1cc(F)c(F)c(Nc2ccc(I)cc2F)c1NS(=O)(=O)C1(C[C@H](O)CO)CC1`: the growth is 22.6% in the test on T-47D breast; 62.1% in the test with BT-549 breast; 24.3% in the test on MDA-MB-435 melanoma; 19.3% with SW-620 colon; 61.5% with MCF7 breast; 11.2% with HCT-116 colon. Besides, the growth with KM12 colon was 24.2%.
Turning to `Clc1ccc(/C=C/c2cc(N3CCOCC3)c3cc(Cl)c(Cl)cc3n2)cc1`, the growth was 91.3% in the test on T-47D breast; -20.4% (active) in the test on BT-549 breast; 91% with MDA-MB-435 melanoma; 111% in the test with SW-620 colon; 91.7% in the test on MCF7 breast; 98.3% in the test on HCT-116 colon. Besides, in the test on KM12 colon, the growth is 63.5%.
Consider `Cc1nc(-c2cn3c(n2)-c2ccc(-c4cnn(C(C)(C)C(N)=O)c4)cc2OCC3)n(C(C)C)n1`, for which the growth is -9.88% (active) with T-47D breast; 14.9% in the test on BT-549 breast; 27.8% in the test on MDA-MB-435 melanoma; 44% with SW-620 colon; 13.7% with MCF7 breast; 20.4% in the test on HCT-116 colon. For the same compound, the growth with KM12 colon was 16.2%.
Consider `CCOC(=O)C1=C(C)N=C2Sc3cccc(OC)c3N2[C@H]1c1ccccn1`, for which the growth with T-47D breast is 96.5%; in the test with BT-549 breast, 101%; with MDA-MB-435 melanoma it was 110%; in the test with SW-620 colon, 102%; in the test on MCF7 breast, 97%; with HCT-116 colon it was 94.9%. In addition, in the test with KM12 colon, the growth was 96.6%.
As for `CNC(=O)c1cc(Oc2ccc(NC(=O)Nc3ccc(Cl)c(C(F)(F)F)c3)c(F)c2)ccn1`, the growth with T-47D breast was -34.5% (active); with BT-549 breast, -31.3% (active); in the test on MDA-MB-435 melanoma it was -57% (active); in the test on SW-620 colon it was -8.01% (active); in the test with MCF7 breast, -26.6% (active); in the test with HCT-116 colon it was -37.3% (active). For the same compound, the growth in the test on KM12 colon was -32.3% (active).
As to `Nc1nc(=S)c2ncn(C3OC(COC(=O)c4ccc(Cl)cc4)C(OC(=O)c4ccc(Cl)cc4)C3OC(=O)c3ccc(Cl)cc3)c2[nH]1` (centres undefined), the growth was 59.6% in the test on T-47D breast; 113% in the test with BT-549 breast; 103% with MDA-MB-435 melanoma; 100% in the test with SW-620 colon; 59.8% in the test on MCF7 breast; 76% in the test with HCT-116 colon. In the test on KM12 colon, the growth was 83.9%.
Turning to `CNC(=O)c1ccccc1Nc1nc(Nc2ccc3c(c2OC)CCC[C@H](N2CCN(CCO)CC2)C3)ncc1Cl`, the growth in the test with T-47D breast was -23.1% (active); in the test with BT-549 breast, 29.7%; in the test with MDA-MB-435 melanoma it was -27.6% (active); in the test with SW-620 colon it was -19.9% (active); with MCF7 breast it was 6.63% (active); in the test with HCT-116 colon, -62.6% (active). For the same compound, the growth in the test on KM12 colon was -27.3% (active).
In the case of `COc1ccc(COc2cc3oc(=O)c4cc(C(C)O)ccc4c3cc2OC)cc1` (centres undefined), the growth with T-47D breast is 44.2%; in the test on BT-549 breast it was 59.8%; with MDA-MB-435 melanoma, 3.55% (active); in the test on SW-620 colon, 49.7%; with MCF7 breast, 45.6%; with HCT-116 colon it was 49%. In addition, the growth in the test on KM12 colon was 53%.
For `C[C@@H]1COCCN1c1cc(C2([S@](C)(=N)=O)CC2)nc(-c2ccnc3[nH]ccc23)n1`, the growth in the test with T-47D breast is 21.4%; in the test with BT-549 breast, 27.2%; in the test with MDA-MB-435 melanoma it was 31%; in the test on SW-620 colon, 43.7%; in the test on MCF7 breast, 14.4%; with HCT-116 colon, 35.5%. Moreover, the growth in the test with KM12 colon is 21.4%.
`C[C@H](NC(=O)c1c(N)nn2cccnc12)c1cc2cccc(C#Cc3cnn(C)c3)c2c(=O)n1-c1ccccc1`: the growth was -22.3% (active) in the test with T-47D breast; 2.12% (active) with BT-549 breast; 30.9% with MDA-MB-435 melanoma; 13.4% in the test on SW-620 colon; 5.42% (active) in the test on MCF7 breast; 1.33% (active) in the test with HCT-116 colon. Further, the growth in the test with KM12 colon was -14% (active).
In the case of `Cn1cnc2c(F)c(Nc3ccc(Br)cc3Cl)c(C(=O)NOCCO)cc21`, the growth with T-47D breast was 70%; with BT-549 breast it was 78.5%; in the test with MDA-MB-435 melanoma, 33.3%; with SW-620 colon it was 24.2%; in the test with MCF7 breast it was 96%; in the test on HCT-116 colon, 17.6%. The growth in the test with KM12 colon is 28.6%.
Regarding `COc1ccc(-c2cc3c(oc2=O)-c2ccccc2OC3OC(C)=O)cc1` (centres undefined), the growth is 68.5% in the test with T-47D breast; 102% with BT-549 breast; 110% in the test with MDA-MB-435 melanoma; 98.7% in the test with SW-620 colon; 89.6% in the test on MCF7 breast; 74% in the test on HCT-116 colon. Further, the growth with KM12 colon was 111%.
With `CCN(CC)CCNc1ccc(N=Nc2cnc3ccccc3c2)c2ccccc12`, the growth is -38.8% (active) in the test on T-47D breast; 27.5% in the test on BT-549 breast; -33.2% (active) with MDA-MB-435 melanoma; -84.4% (active) in the test on SW-620 colon; -79.2% (active) in the test on MCF7 breast; -94.8% (active) with HCT-116 colon. Moreover, the growth in the test on KM12 colon was -87.3% (active).
Regarding `O=c1[nH]c([C@@H]2CCCN2)nc2c1oc1ccc(Cl)cc12`, the growth in the test with T-47D breast was 56.4%; in the test with BT-549 breast it was 58.5%; with MDA-MB-435 melanoma, 73.3%; in the test with SW-620 colon, 22.7%; with MCF7 breast it was 49.2%; with HCT-116 colon, 33.6%. Further, the growth with KM12 colon was 31.6%.
Regarding `Cc1nn(-c2ccccc2)c2c1N=c1s/c(=C\c3cn(-c4ccccc4)nc3-c3ccc(Cl)cc3)c(=O)n1C(C)N2` (centres undefined), the growth in the test with T-47D breast was 103%; in the test on BT-549 breast, 105%; in the test on MDA-MB-435 melanoma, 88.6%; in the test on SW-620 colon, 103%; in the test with MCF7 breast it was 90.6%; in the test with HCT-116 colon, 75.2%. In addition, the growth in the test on KM12 colon was 91.8%.
In the case of `C[C@H]1Oc2cc(cnc2N)-c2c(nn(C)c2C#N)CN(C)C(=O)c2ccc(F)cc21`, the growth with T-47D breast was 84.4%; in the test with BT-549 breast, 103%; in the test with MDA-MB-435 melanoma it was 80%; in the test on SW-620 colon it was 90.4%; in the test on MCF7 breast it was 60%; in the test on HCT-116 colon it was 68.7%. Besides, the growth in the test with KM12 colon was 9.06% (active).

These data come from PubChem BioAssay (NCI).
